This is an account of results in PubChem BioAssay (NCI).

Test systems include RPMI-8226 leukemia; OVCAR-8 ovarian; OVCAR-5 ovarian; OVCAR-4 ovarian; SK-OV-3 ovarian; IGROV1 ovarian; OVCAR-3 ovarian; HS 578T breast; NCI/ADR-RES ovarian; T-47D breast; BT-549 breast; MDA-MB-435 melanoma; SW-620 colon; MCF7 breast; HCT-116 colon; KM12 colon; HCC-2998 colon.
Holding throughout (experiment): NCI-60 one-dose screen, 48 h (100 = growth as untreated, 0 = no growth, -100 = all killed)
Holding throughout (settings): 10 µM unless noted

This is part of a sample that, as a whole, favours compounds with a hit. Of some 83,000 tested, about 20% had one in any assay.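 Single-concentration screen, 48 h exposure, 96-well plates. Endpoint: percent growth. Below 10 = active.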 Unmarked numbers belong to inactive results. Active and inactive are the calls of the source.

Consider `NC(N)=Nc1ccc(S(=O)(=O)O)cc1`, for which the growth in the test on RPMI-8226 leukemia is 101%; with OVCAR-8 ovarian, 107%; in the test with OVCAR-5 ovarian it was 99.7%; in the test with OVCAR-4 ovarian, 95.5%; with SK-OV-3 ovarian, 96.7%; with IGROV1 ovarian, 121%. The growth was 129% in the test with OVCAR-3 ovarian; 105% in the test with HS 578T breast; 93.6% with NCI/ADR-RES ovarian; 114% in the test with T-47D breast; 119% with BT-549 breast; 106% in the test with MDA-MB-435 melanoma. Further, the growth with SW-620 colon was 103%; with MCF7 breast it was 102%; with HCT-116 colon, 107%; in the test with KM12 colon it was 116%.

Consider `COc1cc(C2CC(=O)Nc3c2c(C)nn3-c2nc3ccccc3[nH]2)cc(OC)c1OC` (stereo not given), for which the growth is 108% in the test on RPMI-8226 leukemia; 103% with OVCAR-8 ovarian; 103% in the test on OVCAR-5 ovarian; 107% in the test with OVCAR-4 ovarian; 111% in the test with SK-OV-3 ovarian; 85.1% in the test on IGROV1 ovarian. The growth in the test with OVCAR-3 ovarian was 115%; with HS 578T breast, 94.5%; in the test with NCI/ADR-RES ovarian, 98.7%; in the test with T-47D breast, 103%; in the test on BT-549 breast it was 113%; in the test on SW-620 colon, 97.4%. Moreover, the growth with MCF7 breast is 88.1%; in the test on HCT-116 colon, 107%; with HCC-2998 colon, 93.7%; in the test on KM12 colon, 123%.

In the case of `CCCCCn1cnc2c(=S)nc[nH]c21`, the growth with RPMI-8226 leukemia is 81.9%; in the test with OVCAR-8 ovarian, 118%; in the test on OVCAR-5 ovarian, 121%; in the test with OVCAR-4 ovarian, 86.5%; with SK-OV-3 ovarian it was 98.7%; with IGROV1 ovarian, 116%. Also, the growth in the test with OVCAR-3 ovarian was 124%; with HS 578T breast, 101%; in the test on NCI/ADR-RES ovarian, 113%; with T-47D breast, 90.8%; in the test with BT-549 breast, 129%; in the test on MDA-MB-435 melanoma, 105%. The growth with SW-620 colon was 97.8%; with MCF7 breast, 98.4%; in the test with HCT-116 colon, 106%; in the test on KM12 colon, 109%.

Consider `COc1cc(OC)c(/C=C/S(=O)(=O)Cc2ccc(OC)c(N)n2)c(OC)c1`, for which the growth is 33.1% in the test with RPMI-8226 leukemia; 11% in the test on OVCAR-8 ovarian; 50.5% in the test with OVCAR-5 ovarian; 42.1% in the test on OVCAR-4 ovarian; 5.23% (active) in the test with SK-OV-3 ovarian; 26.4% in the test with IGROV1 ovarian. Moreover, the growth was -27.7% (active) in the test on OVCAR-3 ovarian; 43.8% in the test with HS 578T breast; 10.2% with NCI/ADR-RES ovarian; 44.8% in the test on T-47D breast; 2.24% (active) in the test with MDA-MB-435 melanoma; 25.5% with SW-620 colon. Further, the growth in the test on MCF7 breast was 12.9%; in the test on HCT-116 colon it was 2.03% (active); with HCC-2998 colon, 18.8%; with KM12 colon, 12.9%.

With `CCCCCCCCSC1=CC(=O)C(OC)=C(OC)C1=O`, the growth in the test with RPMI-8226 leukemia was -24.5% (active); in the test with OVCAR-8 ovarian it was -9.18% (active); with OVCAR-5 ovarian it was 28%; in the test with OVCAR-4 ovarian, 21.5%; in the test with SK-OV-3 ovarian, 86.4%; with IGROV1 ovarian, 43.2%. In addition, the growth with OVCAR-3 ovarian was -40.8% (active); with HS 578T breast it was 63%; in the test with NCI/ADR-RES ovarian it was -27.1% (active); with T-47D breast it was -76.6% (active); in the test on BT-549 breast, 68.8%; in the test on MDA-MB-435 melanoma it was 7.62% (active). Moreover, the growth in the test on SW-620 colon was -60.5% (active); in the test with MCF7 breast, 13.1%; with HCT-116 colon, -49.9% (active); in the test on KM12 colon, 29.5%.

Consider `CCOC(=O)/C=C/c1ccc(C(=O)OCC)[nH]1`, for which the growth was 75.4% in the test with RPMI-8226 leukemia; 62.9% in the test with OVCAR-8 ovarian; 75.5% in the test on OVCAR-5 ovarian; 108% in the test on OVCAR-4 ovarian; 84.8% in the test with SK-OV-3 ovarian; 42.4% with IGROV1 ovarian. In addition, the growth with OVCAR-3 ovarian was 22.6%; in the test on HS 578T breast, 74%; in the test with T-47D breast it was 34.9%; in the test on BT-549 breast, 88.2%; with MDA-MB-435 melanoma it was -39.5% (active); with SW-620 colon, 19.2%. Moreover, the growth with MCF7 breast is 25.7%; with HCT-116 colon, 26.3%; in the test with HCC-2998 colon, 44.1%; in the test on KM12 colon, 26.6%.

With `COc1ccccc1-c1ccc2c(N)c(C(=O)c3ccc4c(c3)OCO4)sc2n1`, the growth in the test on RPMI-8226 leukemia is 62.2%; in the test on OVCAR-8 ovarian it was 73.8%; in the test with OVCAR-5 ovarian, 87.7%; with OVCAR-4 ovarian, 95.7%; in the test with SK-OV-3 ovarian, 78.3%; in the test on IGROV1 ovarian, 78.1%. For the same molecule, the growth with OVCAR-3 ovarian is 69.8%; in the test with HS 578T breast, 87.6%; with NCI/ADR-RES ovarian, 38.7%; in the test on BT-549 breast, 71.4%; in the test on MDA-MB-435 melanoma, 2.68% (active); in the test with SW-620 colon, 42.2%. Also, the growth with MCF7 breast was 36.3%; in the test with HCT-116 colon, 42.4%; in the test on HCC-2998 colon, 71.4%; with KM12 colon, 53.8%.

With `CC/C(=C(\c1ccccc1)c1ccc(OCCNC)cc1)c1ccccc1`, the growth in the test with RPMI-8226 leukemia is -40.9% (active); in the test on OVCAR-8 ovarian it was -49.6% (active); in the test on OVCAR-5 ovarian, -85.2% (active); in the test on OVCAR-4 ovarian it was -67.1% (active); in the test on SK-OV-3 ovarian it was -53.8% (active); in the test on IGROV1 ovarian, -93% (active). For the same molecule, the growth is -92.1% (active) with OVCAR-3 ovarian; -55.6% (active) in the test with HS 578T breast; -87.3% (active) with NCI/ADR-RES ovarian; -91.2% (active) with BT-549 breast; -93.8% (active) in the test with MDA-MB-435 melanoma; -57.6% (active) in the test with SW-620 colon. In addition, the growth is -95.8% (active) with MCF7 breast, -96% (active) with HCT-116 colon, -99.7% (active) with HCC-2998 colon and -77.7% (active) with KM12 colon.

On to `CCC(c1ccc(O)cc1)C(CC)c1ccc(O)c(F)c1` (stereo not given), for which the growth was 63.7% with RPMI-8226 leukemia; 98.4% in the test on OVCAR-8 ovarian; 93.5% in the test with OVCAR-5 ovarian; 75.3% with OVCAR-4 ovarian; 99% in the test with SK-OV-3 ovarian; 83% with IGROV1 ovarian. The growth in the test with OVCAR-3 ovarian is 85.3%; with HS 578T breast, 73.9%; with T-47D breast it was 65.8%; in the test on BT-549 breast, 92.9%; in the test on MDA-MB-435 melanoma, 75.1%; with SW-620 colon, 93.7%. In addition, the growth in the test with MCF7 breast is 103%; with HCT-116 colon it was 59%; in the test on HCC-2998 colon, 96.4%; in the test with KM12 colon, 82.6%.

`O=C1C(=O)N(CCCCn2cc(CO)nn2)c2ccccc21`: the growth with RPMI-8226 leukemia was 99.3%; with OVCAR-8 ovarian it was 102%; in the test on OVCAR-5 ovarian it was 98.6%; in the test on OVCAR-4 ovarian, 99.2%; in the test with SK-OV-3 ovarian, 100%; in the test with IGROV1 ovarian it was 106%. The growth is 115% with OVCAR-3 ovarian; 98.8% with HS 578T breast; 100% in the test with NCI/ADR-RES ovarian; 98.7% in the test with T-47D breast; 98.9% in the test with MDA-MB-435 melanoma; 99.7% in the test on SW-620 colon. Also, the growth in the test with MCF7 breast was 100%; with HCT-116 colon it was 95.5%; in the test on HCC-2998 colon it was 107%; in the test on KM12 colon, 101%.
